The results in this text go back to PubChem BioAssay (EPA / NIEHS).

Assay [1] can be described thus: ATG_PBREM_CIS: Attagene CIS-FACTORIAL HepG2 Assay for human Phenobarbital-responsive Enhancer Module (PBREM) (AID 2282955). Conditions: HepG2 PBREM cis-reporter, Attagene multiplexed transcription; actives raise or lower the signal. The essentials: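 Cells were transfected with cis-element reporter units and treated for 24 h, after which RNA was extracted and reporter transcripts measured by RT-PCR and capillary electrophoresis.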

For assay [2], the target named is Paired box protein Pax-6 (Homo sapiens) (UniProt P26367). Kind of assay: ATG_Pax6_CIS: Attagene CIS-FACTORIAL HepG2 Assay for human Paired Box 6 (PAX6) (AID 2282956). Particulars: HepG2 CIS-FACTORIAL PAX6 reporter transcription, RNA readout; actives raise or lower the signal. Summed up:
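After twenty-four hours of chemical exposure, transfected HepG2 cells are harvested for RNA. Cis-promoter reporter transcripts are amplified, fluorescently labelled and sized by capillary electrophoresis, with gain and loss of signal scored against DMSO.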

Assay [3] is described as follows: ATG_PXRE_CIS: Attagene CIS-FACTORIAL HepG2 Assay for human Pregnane X Receptor Element (PXRE) (AID 2282957). Conditions: HepG2 Attagene CIS-FACTORIAL PXRE reporter, mRNA; actives raise or lower the signal. Summed up:
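HepG2 cells transiently transfected with cis-element-driven multiplexed reporter units; after 24 h chemical exposure, reporter mRNA measured by RT-PCR, 6-FAM labelling, HpaI digestion and capillary electrophoresis. Bidirectional fitting relative to DMSO.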

Assay [4] can be described thus: ATG_PPRE_CIS: Attagene CIS-FACTORIAL HepG2 Assay for human Peroxisome Proliferator-activated Response Element (PPRE) (AID 2282958). Conditions: HepG2 PPRE cis-element reporter, Attagene transcription factor profiling; actives raise or lower the signal. The essentials:
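In this cell-based multiplex, a PPRE cis element drives a reporter sequence in transiently transfected HepG2 cells. Following 24 h treatment, labeled cDNA amplicons are sized and quantified by capillary electrophoresis, with DMSO defining baseline.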

A short description of assay [5]: ATG_RORE_CIS: Attagene CIS-FACTORIAL HepG2 Assay for human RAR-related Orphan Receptor Element (RORE) (AID 2282959). Conditions: HepG2 Attagene cis-factorial RORE reporter, mRNA; actives raise or lower the signal. Summed up:
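Endogenous factor activity at a cis response element is read as reporter transcript levels in HepG2 cells, 24 h post-dose. Transcripts are quantified by RT-PCR with capillary electrophoresis, and data fitted in both directions against DMSO.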

Assay [6] is described as follows: ATG_Sox_CIS: Attagene CIS-FACTORIAL HepG2 Assay for human SRY-box transcription factor (SOX) (AID 2282960). Particulars: HepG2 Attagene cis-factorial SOX reporter, mRNA; actives raise or lower the signal. The essentials:
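Measures mRNA induction of a SOX1-associated reporter in HepG2 after 24 h dosing. Fluorescently labelled RT-PCR fragments are separated by capillary electrophoresis, and gain or loss relative to DMSO control is fitted.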

The target of assay [7] is Transcription factor Sp1 (Homo sapiens) (UniProt P08047). Description: ATG_Sp1_CIS: Attagene CIS-FACTORIAL HepG2 Assay for human Specificity Protein 1 (Sp1) (AID 2282961). Particulars: HepG2 Sp1 cis-reporter transcription, actives raise or lower the signal. The essentials:
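Cells: HepG2, transiently transfected with cis-regulated multiplexed reporters. Exposure: 24 h. Detection: reporter transcripts amplified, fluorescently labeled, restriction-digested and sized by capillary electrophoresis. Analysis: bidirectional fit relative to DMSO.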

A short description of assay [8]: ATG_SREBP_CIS: Attagene CIS-FACTORIAL HepG2 Assay for human Sterol Regulatory Element Binding (SREBP) (AID 2282962). Conditions: HepG2 Attagene cis-factorial SREBP reporter, mRNA; actives raise or lower the signal. The essentials:
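Twenty-four hours after chemical dosing of transfected HepG2 cultures, reporter RNA was converted to cDNA, amplified, end-labelled with 6-FAM and resolved by capillary electrophoresis. Responses were fitted relative to DMSO.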

The target in assay [9] is Signal transducer and activator of transcription 3 (Homo sapiens) (UniProt P40763). Description: ATG_STAT3_CIS: Attagene CIS-FACTORIAL HepG2 Assay for human Signal Transducer and Activator of Transcription 3 (STAT3) (AID 2282963). Particulars: HepG2, Attagene cis-factorial STAT3 reporter transcription; actives raise or lower the signal. The essentials:
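Endogenous STAT3-responsive cis-element activity was read in transiently transfected HepG2 cells after 24 h treatment. Reporter transcripts were quantified via RT-PCR and capillary electrophoresis, with DMSO as negative control and bidirectional curve fitting.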

A short description of assay [10]: ATG_TA_CIS: Attagene CIS-FACTORIAL HepG2 Assay for human TA Basal Promoter (AID 2282964). Conditions: HepG2 Attagene CIS-factorial TA basal promoter reporter; actives raise or lower the signal. The essentials: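 Read-out: fluorescent reporter-transcript fragments resolved by capillary electrophoresis after RT-PCR and HpaI digestion. Source: HepG2 cells carrying transiently transfected multi-reporter cis constructs, treated 24 h. Endpoint fitted bidirectionally relative to DMSO.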

Assay [11] can be described thus: ATG_TCF_b_cat_CIS: Attagene CIS-FACTORIAL HepG2 Assay for human T-Cell-Factor with beta-catenin (TCF/b-cat) (AID 2282965). Particulars: HepG2 TCF/beta-catenin cis-reporter transcription, actives raise or lower the signal. The essentials:
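Endogenous transcription factor activity is captured through cis-promoter reporter constructs transiently introduced into human HepG2 liver cells. Induced reporter mRNA is measured after 24 h and fitted bidirectionally relative to DMSO.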

A short description of assay [12]: ATG_TAL_CIS: Attagene CIS-FACTORIAL HepG2 Assay for human TAL Basal Promoter (AID 2282966).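 Also: background control endpoint measuring basal TAL promoter reporter mRNA not a specific factor.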 Conditions: HepG2 Attagene cis-factorial TAL promoter reporter; actives raise or lower the signal. Summed up: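 HepG2 cells transiently transfected with multiplexed cis-promoter reporter units, dosed 24 h. Reporter mRNA quantified by RT-PCR, 6-FAM labelling, HpaI digestion and capillary electrophoresis; TAL basal promoter serves as background control, fitted bidirectionally versus DMSO.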

A short description of assay [13]: ATG_TGFb_CIS: Attagene CIS-FACTORIAL HepG2 Assay for human Transforming Growth Factor (TGF) (AID 2282967). Conditions: HepG2 Attagene CIS TGFb reporter, mRNA transcription; actives raise or lower the signal. Summed up:
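Transient MRTU transfection of HepG2 (FuGene 6). Dose 24 h. TriZol RNA, oligo(dT) RT, PCR, 6-FAM primer extension, HpaI cut, CE. Bidirectional fit, DMSO = baseline.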

The nature of assay [14]: ATG_VDRE_CIS: Attagene CIS-FACTORIAL HepG2 Assay for human Vitamin D Receptor Element (VDRE) (AID 2282968). Conditions: HepG2 VDRE cis-reporter transcription, actives raise or lower the signal. Summed up: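 Reporter mRNA induction, quantified by capillary electrophoresis of fluorescently labelled RT-PCR products, was read 24 h after dosing HepG2 cells carrying transiently transfected cis-regulated reporter units; gain or loss relative to DMSO.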

In assay [15] the target is X-box-binding protein 1 (Homo sapiens) (UniProt P17861). Description: ATG_Xbp1_CIS: Attagene CIS-FACTORIAL HepG2 Assay for human X-box Binding Protein 1 (XBP1) (AID 2282972). Particulars: HepG2 XBP1 cis-element reporter, Attagene multiplex; actives raise or lower the signal. Summed up:
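After a 24-hour chemical exposure of HepG2 cells carrying cis-regulated reporters, reporter mRNA levels are assessed. Quantification uses RT-PCR, 6-FAM labelling and capillary electrophoresis. Gain- or loss-of-signal is fitted against DMSO.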

Assay [16] is described as follows: ATG_M_19_TRANS: Attagene TRANS-FACTORIAL HepG2 Assay for M19 Transcription Factor (Internal Marker) (AID 2282974; active = hit-call score of the fitted dose curve at least 0.9, where 1 is the maximum). Conditions: HepG2 Attagene TRANS-FACTORIAL M19 internal marker reporter. Summed up: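 Reporter mRNA induction was measured in transfected HepG2 cells 24 h after dosing. Endpoint fitted upward relative to DMSO and serves as a background control within the multiplexed TRANS panel.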

Assay [17] addresses Nuclear receptor subfamily 1 group I member 3 (Homo sapiens) (UniProt Q14994). Kind of assay: ATG_CAR_TRANS: Attagene TRANS-FACTORIAL HepG2 Assay for human Constitutive Androstane Receptor (CAR) (AID 2282969; active = hit-call score of the fitted dose curve at least 0.9, where 1 is the maximum;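 also: activators raise reporter mRNA above DMSO so AC50 marks induction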). Particulars: HepG2 Attagene TRANS-FACTORIAL CAR reporter. Summed up:
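Readout is reporter mRNA induction, quantified by fluorescent primer extension and capillary electrophoresis after RT-PCR. Cells were HepG2 transiently carrying chimeric NR-Gal4 constructs with GAL4-UAS reporters, treated for 24 h; activity scored upward from DMSO.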

For assay [18], the target named is Steroid hormone receptor ERR1 (Homo sapiens) (UniProt P11474). Description: ATG_ERRa_TRANS: Attagene TRANS-FACTORIAL HepG2 Assay for human Estrogen-Related Receptor alpha (ERRa) (AID 2282971; active = hit-call score of the fitted dose curve at least 0.9, where 1 is the maximum). Conditions: HepG2 Attagene TRANS reporter, ERRa transactivation. The essentials:
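HepG2 cells transiently transfected with GAL4-UAS reporter units and chimeric NR-Gal4 constructs; after 24 hour compound incubation, reporter mRNA quantified by RT-PCR, fluorescent labelling and capillary electrophoresis, gain of signal versus DMSO.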

A short description of assay [19]: ATG_GAL4_TRANS: Attagene TRANS-FACTORIAL HepG2 Assay for GAL4 (Internal Marker) (AID 2282976; active = hit-call score of the fitted dose curve at least 0.9, where 1 is the maximum). Conditions: HepG2 Attagene TRANS GAL4 internal marker reporter. The essentials:
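Background-control readout: GAL4-UAS reporter transcript in transiently transfected HepG2 cells after 24 h compound exposure. Measured by RT-PCR, 6-FAM primer extension, HpaI digest and capillary electrophoresis; gain-of-signal fit versus DMSO.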

Assay [20] deals with Estrogen receptor (Homo sapiens) (UniProt P03372). Kind of assay: ATG_ERa_TRANS: Attagene TRANS-FACTORIAL HepG2 Assay for human Estrogen Receptor alpha (ERa) (AID 2282970; active = hit-call score of the fitted dose curve at least 0.9, where 1 is the maximum). Conditions: HepG2 Attagene TRANS ERa GAL4 reporter, mRNA. The essentials: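 HepG2 cells transiently transfected with multiplexed GAL4-UAS reporter units read out chimeric NR-Gal4 activity. After 24 h compound exposure, reporter mRNA was quantified by RT-PCR, 6-FAM labeling, HpaI digestion and capillary electrophoresis, relative to DMSO.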
Estrogen receptor (Homo sapiens), sequence (P03372 whole entry, looked up, the tested form may be a part): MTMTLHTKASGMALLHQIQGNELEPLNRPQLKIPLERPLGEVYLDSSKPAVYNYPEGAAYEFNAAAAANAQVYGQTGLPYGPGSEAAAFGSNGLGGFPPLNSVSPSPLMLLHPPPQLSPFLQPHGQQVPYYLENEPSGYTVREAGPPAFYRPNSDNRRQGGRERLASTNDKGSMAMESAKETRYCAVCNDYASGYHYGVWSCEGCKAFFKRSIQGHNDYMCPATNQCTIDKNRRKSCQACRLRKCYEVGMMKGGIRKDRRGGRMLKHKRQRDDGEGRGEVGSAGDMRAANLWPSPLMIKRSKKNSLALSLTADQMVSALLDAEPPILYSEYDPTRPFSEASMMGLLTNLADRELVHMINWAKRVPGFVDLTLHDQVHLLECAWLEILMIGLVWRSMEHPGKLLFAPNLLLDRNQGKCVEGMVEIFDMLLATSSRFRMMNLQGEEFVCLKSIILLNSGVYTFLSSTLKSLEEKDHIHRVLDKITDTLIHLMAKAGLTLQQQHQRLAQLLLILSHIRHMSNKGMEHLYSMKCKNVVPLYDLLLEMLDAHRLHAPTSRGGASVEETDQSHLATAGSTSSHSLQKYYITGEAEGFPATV

Results filed as inconclusive are left out. Active and inactive are the calls of the source. The calls were made as follows, unless noted: active = hit-call score of the fitted dose curve at least 0.9, where 1 is the maximum; inactive = score below 0.9.

Paired box protein Pax-6 (Homo sapiens), sequence (P26367 whole entry, looked up): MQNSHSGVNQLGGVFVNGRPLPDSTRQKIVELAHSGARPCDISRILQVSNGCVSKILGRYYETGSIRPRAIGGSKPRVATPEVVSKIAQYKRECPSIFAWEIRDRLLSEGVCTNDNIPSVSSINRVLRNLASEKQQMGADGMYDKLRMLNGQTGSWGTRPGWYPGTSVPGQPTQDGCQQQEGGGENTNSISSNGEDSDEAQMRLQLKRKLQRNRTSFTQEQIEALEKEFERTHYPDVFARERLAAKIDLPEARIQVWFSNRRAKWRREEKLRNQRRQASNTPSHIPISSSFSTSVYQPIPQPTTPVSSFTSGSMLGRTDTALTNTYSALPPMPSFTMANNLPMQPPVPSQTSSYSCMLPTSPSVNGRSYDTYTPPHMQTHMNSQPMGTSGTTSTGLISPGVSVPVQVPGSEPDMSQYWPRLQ
X-box-binding protein 1 (Homo sapiens), sequence (P17861 whole entry, looked up): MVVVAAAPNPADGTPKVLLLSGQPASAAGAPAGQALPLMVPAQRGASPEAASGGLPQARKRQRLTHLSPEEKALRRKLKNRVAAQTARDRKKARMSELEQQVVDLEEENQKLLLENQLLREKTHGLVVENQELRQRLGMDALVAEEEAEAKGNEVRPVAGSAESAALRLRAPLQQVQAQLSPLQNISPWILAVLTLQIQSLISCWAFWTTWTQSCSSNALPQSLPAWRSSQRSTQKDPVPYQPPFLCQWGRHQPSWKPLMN
Steroid hormone receptor ERR1 (Homo sapiens), sequence (P11474 whole entry, looked up, the tested form may be a part): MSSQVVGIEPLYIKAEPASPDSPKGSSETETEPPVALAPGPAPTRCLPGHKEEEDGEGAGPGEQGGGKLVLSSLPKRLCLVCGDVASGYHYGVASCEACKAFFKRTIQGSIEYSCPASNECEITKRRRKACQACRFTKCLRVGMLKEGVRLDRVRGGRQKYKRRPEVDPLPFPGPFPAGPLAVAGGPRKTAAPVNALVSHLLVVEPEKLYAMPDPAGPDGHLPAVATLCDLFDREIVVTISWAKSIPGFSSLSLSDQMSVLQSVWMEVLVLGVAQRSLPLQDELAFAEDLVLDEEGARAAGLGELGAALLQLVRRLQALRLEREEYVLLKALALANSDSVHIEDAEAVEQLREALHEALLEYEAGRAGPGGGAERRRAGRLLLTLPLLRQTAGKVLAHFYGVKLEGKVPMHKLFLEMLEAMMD
Transcription factor Sp1 (Homo sapiens), sequence (P08047 whole entry, looked up): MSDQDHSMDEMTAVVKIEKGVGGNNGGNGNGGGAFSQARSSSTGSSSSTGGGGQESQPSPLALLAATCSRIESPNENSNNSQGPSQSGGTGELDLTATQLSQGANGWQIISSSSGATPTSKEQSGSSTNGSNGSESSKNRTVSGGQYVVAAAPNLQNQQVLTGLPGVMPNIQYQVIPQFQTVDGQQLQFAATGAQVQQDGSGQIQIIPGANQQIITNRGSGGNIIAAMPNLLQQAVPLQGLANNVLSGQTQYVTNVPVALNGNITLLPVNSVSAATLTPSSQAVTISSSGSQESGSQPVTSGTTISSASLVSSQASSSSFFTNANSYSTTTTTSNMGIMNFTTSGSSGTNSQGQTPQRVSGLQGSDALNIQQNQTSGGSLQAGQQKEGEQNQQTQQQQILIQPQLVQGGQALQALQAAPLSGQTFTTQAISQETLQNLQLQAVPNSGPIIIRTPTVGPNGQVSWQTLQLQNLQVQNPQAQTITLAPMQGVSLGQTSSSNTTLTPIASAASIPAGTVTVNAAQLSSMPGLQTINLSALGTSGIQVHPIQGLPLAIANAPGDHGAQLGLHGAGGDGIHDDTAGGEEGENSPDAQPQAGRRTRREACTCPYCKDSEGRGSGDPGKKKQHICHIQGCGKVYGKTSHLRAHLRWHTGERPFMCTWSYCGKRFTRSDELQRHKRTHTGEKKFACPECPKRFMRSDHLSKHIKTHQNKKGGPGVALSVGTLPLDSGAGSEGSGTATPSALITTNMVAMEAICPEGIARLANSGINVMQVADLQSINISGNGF
Signal transducer and activator of transcription 3 (Homo sapiens), sequence (P40763 whole entry, looked up): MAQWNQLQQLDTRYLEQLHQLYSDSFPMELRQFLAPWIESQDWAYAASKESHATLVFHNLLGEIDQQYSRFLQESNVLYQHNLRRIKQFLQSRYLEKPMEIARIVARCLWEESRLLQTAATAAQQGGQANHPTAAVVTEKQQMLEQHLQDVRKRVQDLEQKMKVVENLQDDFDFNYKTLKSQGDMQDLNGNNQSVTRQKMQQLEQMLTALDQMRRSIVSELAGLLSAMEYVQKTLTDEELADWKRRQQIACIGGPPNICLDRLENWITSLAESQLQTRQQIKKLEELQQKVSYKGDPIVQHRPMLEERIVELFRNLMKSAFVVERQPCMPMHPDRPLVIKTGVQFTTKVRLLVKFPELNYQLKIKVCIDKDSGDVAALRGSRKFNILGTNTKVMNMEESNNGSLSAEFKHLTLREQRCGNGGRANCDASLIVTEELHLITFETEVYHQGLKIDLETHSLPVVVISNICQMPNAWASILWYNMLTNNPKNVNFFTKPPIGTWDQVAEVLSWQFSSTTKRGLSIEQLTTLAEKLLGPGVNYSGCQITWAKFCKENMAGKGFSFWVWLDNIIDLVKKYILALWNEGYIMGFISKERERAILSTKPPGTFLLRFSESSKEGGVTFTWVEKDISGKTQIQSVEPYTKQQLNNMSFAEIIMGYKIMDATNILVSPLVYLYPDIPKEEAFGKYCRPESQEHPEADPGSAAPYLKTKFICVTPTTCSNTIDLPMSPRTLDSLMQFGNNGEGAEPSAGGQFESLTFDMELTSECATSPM
Nuclear receptor subfamily 1 group I member 3 (Homo sapiens), sequence (Q14994 whole entry, looked up, the tested form may be a part): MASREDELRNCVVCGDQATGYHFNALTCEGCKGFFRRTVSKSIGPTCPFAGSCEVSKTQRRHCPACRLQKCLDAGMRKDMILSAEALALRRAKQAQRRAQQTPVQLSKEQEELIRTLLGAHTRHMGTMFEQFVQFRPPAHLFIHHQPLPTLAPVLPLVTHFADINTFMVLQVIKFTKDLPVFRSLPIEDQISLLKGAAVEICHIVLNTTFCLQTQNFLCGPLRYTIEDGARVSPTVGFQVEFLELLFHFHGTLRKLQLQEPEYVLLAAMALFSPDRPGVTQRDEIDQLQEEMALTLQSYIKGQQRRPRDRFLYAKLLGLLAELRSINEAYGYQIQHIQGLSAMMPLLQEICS

`Nc1cc([N+](=O)[O-])ccc1C(=O)O`: the outcome in assay [1], in assay [2], in assay [4], in assay [5], in assay [6] and in assay [7] was inactive. The compound was called inactive in [8], in [9], in [10], in [11], in assay [12] and in assay [13]. For the same compound, the compound was called inactive in assay [14], in assay [15] and in assay [16]. Further, in assay [3], the AC50 is 64.5 µM (active).
For `CC1COC(=O)O1` (stereo not drawn), the result in [1], in assay [2], in assay [4], in [5], in assay [6] and in assay [7] was inactive. Moreover, the compound was called inactive in assay [8], in [9], in assay [10], in assay [11], in assay [12] and in [13]. Moreover, the call in assay [14], in assay [17], in assay [18] and in [19] was inactive. The AC50 is 40.3 µM (active) in [3] and 0.0103 µM (active) in assay [15].
Take `COc1ccc2[nH]cc(CCNC(C)=O)c2c1`: the result in [1], in assay [2], in [3], in assay [4], in assay [5] and in assay [6] was inactive. Moreover, the outcome in assay [7], in assay [8], in assay [9], in assay [10], in assay [11] and in assay [12] was inactive. For the same compound, the outcome in [13], in [14], in assay [20], in assay [15] and in assay [19] was inactive.
Turning to `CC(=O)N(C)C`, the outcome in [1], in [2], in [3], in assay [4], in assay [5] and in assay [6] was inactive. Further, the call in assay [7], in assay [8], in assay [9], in [10], in assay [11] and in [12] was inactive. Also, the outcome in [13], in assay [18], in assay [15], in assay [16] and in assay [19] was inactive.
For the compound `CC(C)(C)c1ccc(S)cc1`, the outcome in assay [1], in [2], in assay [4], in assay [5], in assay [6] and in [7] was inactive. Also, the outcome in assay [8], in [9], in [10], in assay [11], in assay [12] and in assay [13] was inactive. Moreover, the result in assay [14], in assay [20], in assay [15] and in assay [19] was inactive. For the same compound, the AC50 in assay [3] was 6.36 µM (active).
As to `CC(=O)Oc1c(C)c(C)c2c(c1C)CC[C@@](C)(CCC[C@H](C)CCC[C@H](C)CCCC(C)C)O2`, the result in assay [1], in assay [2], in assay [3], in assay [4], in assay [5] and in assay [6] was inactive. The call in assay [7], in assay [8], in [9], in assay [10], in [11] and in assay [12] was inactive. Also, the call in [13], in [14], in assay [20], in [18], in [15] and in assay [16] was inactive.
As for `CC(=O)C1=C(C)[C@@H]2C[C@@]3(C1)[C@H](C)CC[C@H]3C2(C)C`, the AC50 in [1] was 161 µM (active); in assay [3], 1.91 µM (active); in [7], 50.5 µM (active); in [8] it was 71.8 µM (active); in [9], 150 µM (active); in assay [10] it was 159 µM (active). Besides, the AC50 is 77.7 µM (active) in assay [11], 161 µM (active) in assay [14] and 2.65 µM (active) in [20]. In addition, the result in [2], in assay [4], in assay [5], in [6], in assay [12] and in assay [13] was inactive. Further, the compound was classed as inactive in [15] and in assay [16].
As to `COc1ccc(OC)cc1`, the result in assay [1], in assay [2], in assay [3], in [4], in [5] and in assay [6] was inactive. For the same compound, the call in assay [7], in [8], in assay [9], in assay [10], in [11] and in [12] was inactive. For the same compound, the outcome in [13], in assay [14], in assay [17], in assay [18], in assay [15] and in [19] was inactive.
